Reference: PubChem BioAssay (EPA / NIEHS)
Calls of active or inactive are those of the source. How the source made its calls: active means hit-call score of the fitted dose curve at least 0.9, where 1 is the maximum; inactive means score below 0.9.

Assays:
[1] = ATG_GLI_CIS: Attagene CIS-FACTORIAL HepG2 Assay for human Zinc Finger Protein GLI1 (AID 2282945); settings: HepG2, Attagene cis-factorial reporter mRNA, GLI element; actives raise or lower the signal
In short: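 HepG2 cells transiently transfected with cis-promoter multiplexed reporter units report endogenous transcription factor activity. After 24 h chemical exposure, reporter mRNA was quantified by RT-PCR, 6-FAM labelling, HpaI digestion and capillary electrophoresis, with bidirectional fitting against DMSO.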

[2] = ATG_ISRE_CIS: Attagene CIS-FACTORIAL HepG2 Assay for human Interferon Regulatory Factor 1 (IRF1) binding to an Interferon-Stimulated Response Element (ISRE) (AID 2282948); settings: HepG2 ISRE cis-reporter (Attagene), mRNA transcription readout; actives raise or lower the signal
In short: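 Transiently transfected HepG2 cells carrying cis-element reporter units, dosed 24 hours. Reporter mRNA quantified by RT-PCR, fluorescent primer extension, HpaI digestion and capillary electrophoresis. Bidirectional fitting relative to DMSO.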

[3] = ATG_M_32_CIS: Attagene CIS-FACTORIAL HepG2 Assay for M32 Transcription Factor (Internal Marker) (AID 2282949); settings: HepG2 Attagene cis-factorial M32 reporter, mRNA; actives raise or lower the signal;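 further: background control marker of the multiplexed CIS panel rather than a real target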
In short: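 Fluorescent capillary electrophoresis peaks of HpaI-digested, FAM-labelled RT-PCR reporter products give the signal. Source: transiently transfected human liver HepG2 cells, 24 h after chemical dosing; bidirectional fitting against DMSO.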

[4] = ATG_M_06_CIS: Attagene CIS-FACTORIAL HepG2 Assay for M06 Transcription Factor (Internal Marker) (AID 2282950); settings: HepG2 Attagene CIS-FACTORIAL M06 internal marker reporter; actives raise or lower the signal
In short: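 Measured 24 h post-dosing in transiently transfected HepG2 cells, this internal-marker endpoint reports reporter mRNA via RT-PCR with fluorescent primer extension and capillary electrophoresis. DMSO served as negative control and baseline for bidirectional fitting.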

[5] = target: Hypoxia-inducible factor 1-alpha (Homo sapiens) (UniProt Q16665); test: ATG_HIF1a_CIS: Attagene CIS-FACTORIAL HepG2 Assay for human Hypoxia Inducible Factor 1 (HIF1A) (AID 2282951); settings: HepG2 Attagene cis-factorial HIF1a reporter transcription; actives raise or lower the signal
In short: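 Cis-element reporter constructs were transiently transfected into HepG2 cells, which were treated for 24 h; reporter RNA was reverse-transcribed, amplified, labelled and resolved by capillary electrophoresis.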

[6] = target: Hepatocyte nuclear factor 6 (Homo sapiens) (UniProt Q9UBC0); test: ATG_HNF6_CIS: Attagene CIS-FACTORIAL HepG2 Assay for human Hepatocyte Nuclear Factor 6 (HNF6) (AID 2282952); settings: HepG2 Attagene cis-factorial HNF6 reporter transcription; actives raise or lower the signal
In short: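 Cells are HepG2 carrying transiently transfected cis-promoter reporter units. Treatment lasts 24 h, after which reporter transcripts are reverse-transcribed, amplified, FAM-labelled and sized by capillary electrophoresis. DMSO serves as baseline.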

[7] = target: Heat shock factor protein 1 (Homo sapiens) (UniProt Q00613); test: ATG_HSE_CIS: Attagene CIS-FACTORIAL HepG2 Assay for human Heat Shock Transcription Factor 1 (HSE) (AID 2282953); settings: HepG2 HSE cis-reporter, Attagene RNA transcription; actives raise or lower the signal
In short: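 Reporter mRNA induction in HepG2 is measured 24 h after dosing, using transiently transfected multiplexed cis-regulated reporter units. Signal comes from capillary electrophoresis of labelled RT-PCR products, with DMSO as negative control.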

[8] = ATG_MRE_CIS: Attagene CIS-FACTORIAL HepG2 Assay for human Metal Responsive Element (MRE) (AID 2282954); settings: HepG2 MRE cis-reporter transcription, Attagene multiplex; actives raise or lower the signal
In short: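 Step one: transfect HepG2 with cis-regulated reporter units. Step two: dose 24 h. Step three: isolate RNA, RT-PCR, 6-FAM label, HpaI digest, capillary electrophoresis. Fit bidirectionally to DMSO.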

[9] = ATG_PBREM_CIS: Attagene CIS-FACTORIAL HepG2 Assay for human Phenobarbital-responsive Enhancer Module (PBREM) (AID 2282955); settings: HepG2 PBREM cis-reporter, Attagene multiplexed transcription; actives raise or lower the signal
In short: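 Multiplexed cis-reporter readout in human hepatoma HepG2 cells; PBREM-regulated transcript quantified after 24 h exposure by fluorescent RT-PCR fragment analysis. Signal changes up or down fitted relative to DMSO.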

[10] = target: Paired box protein Pax-6 (Homo sapiens) (UniProt P26367); test: ATG_Pax6_CIS: Attagene CIS-FACTORIAL HepG2 Assay for human Paired Box 6 (PAX6) (AID 2282956); settings: HepG2 CIS-FACTORIAL PAX6 reporter transcription, RNA readout; actives raise or lower the signal
In short: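 HepG2 cells transiently transfected with cis-promoter-driven multiplexed reporter units sensing endogenous transcription factor activity; 24 h chemical exposure. Reporter mRNA quantified by RT-PCR, 6-FAM labelling, HpaI digestion and capillary electrophoresis; bidirectional fit versus DMSO baseline.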

[11] = ATG_PXRE_CIS: Attagene CIS-FACTORIAL HepG2 Assay for human Pregnane X Receptor Element (PXRE) (AID 2282957); settings: HepG2 Attagene CIS-FACTORIAL PXRE reporter, mRNA; actives raise or lower the signal
In short: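 Multiplexed cis-reporter assay in transiently transfected human HepG2 cells; 24 h chemical exposure. Reporter transcripts quantified by RT-PCR with fluorescent labeling and capillary electrophoresis.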

[12] = ATG_RORE_CIS: Attagene CIS-FACTORIAL HepG2 Assay for human RAR-related Orphan Receptor Element (RORE) (AID 2282959); settings: HepG2 Attagene cis-factorial RORE reporter, mRNA; actives raise or lower the signal
In short: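 Transfect HepG2 with MRTUs; treat 24 h; extract RNA; RT with oligo(dT); PCR with reporter-specific primers; 6-FAM primer extension; HpaI digest 2 h at 37 C; capillary electrophoresis. Fit vs DMSO, bidirectional.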

[13] = ATG_Sox_CIS: Attagene CIS-FACTORIAL HepG2 Assay for human SRY-box transcription factor (SOX) (AID 2282960); settings: HepG2 Attagene cis-factorial SOX reporter, mRNA; actives raise or lower the signal
In short: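 Fluorescence-labelled cDNA fragments from reporter transcripts, sized by CE, give the signal. Cells: HepG2, transiently transfected with cis-regulated reporter units. Exposure 24 h; DMSO negative control; bidirectional curve fitting.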

[14] = target: Transcription factor Sp1 (Homo sapiens) (UniProt P08047); test: ATG_Sp1_CIS: Attagene CIS-FACTORIAL HepG2 Assay for human Specificity Protein 1 (Sp1) (AID 2282961); settings: HepG2 Sp1 cis-reporter transcription, actives raise or lower the signal
In short: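 Chemicals are dosed onto HepG2 cells transfected with multiple cis-promoter reporter constructs, and after 24 h reporter RNA is reverse-transcribed, PCR-amplified and resolved by capillary electrophoresis for fluorescence quantitation; activity is scored up or down against DMSO.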

[15] = ATG_SREBP_CIS: Attagene CIS-FACTORIAL HepG2 Assay for human Sterol Regulatory Element Binding (SREBP) (AID 2282962); settings: HepG2 Attagene cis-factorial SREBP reporter, mRNA; actives raise or lower the signal
In short: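 HepG2 cells transiently transfected with multiplexed cis-promoter reporter units sensing endogenous transcription factors; reporter mRNA measured 24 h after dosing by RT-PCR, 6-FAM labeling, HpaI digestion and capillary electrophoresis. Bidirectional fit versus DMSO.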

[16] = target: Signal transducer and activator of transcription 3 (Homo sapiens) (UniProt P40763); test: ATG_STAT3_CIS: Attagene CIS-FACTORIAL HepG2 Assay for human Signal Transducer and Activator of Transcription 3 (STAT3) (AID 2282963); settings: HepG2, Attagene cis-factorial STAT3 reporter transcription; actives raise or lower the signal
In short: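 Transcript-level reporter assay. HepG2 transient MRTU transfection, 24 h exposure, fluorescence detection after RT-PCR and CE; DMSO baseline.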

[17] = ATG_TA_CIS: Attagene CIS-FACTORIAL HepG2 Assay for human TA Basal Promoter (AID 2282964); settings: HepG2 Attagene CIS-factorial TA basal promoter reporter; actives raise or lower the signal
In short: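 Cis-factorial format in HepG2: reporters report endogenous factors, not chimeric Gal4 fusions. After 24 h treatment, reporter transcripts were measured by RT-PCR-capillary electrophoresis fluorescence, analysed bidirectionally versus DMSO.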

[18] = ATG_GRE_CIS: Attagene CIS-FACTORIAL HepG2 Assay for human Glucocorticoid Response Elements (GRE) (AID 2282947); settings: HepG2 GRE cis-reporter, Attagene multiplex mRNA; actives raise or lower the signal
In short: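 Following 24 h chemical exposure of transiently transfected HepG2 cells, total RNA was reverse-transcribed and reporter cDNA amplified, fluorescently labelled and sized by capillary electrophoresis. Signal gain or loss was fitted relative to DMSO vehicle.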

[19] = ATG_PPRE_CIS: Attagene CIS-FACTORIAL HepG2 Assay for human Peroxisome Proliferator-activated Response Element (PPRE) (AID 2282958); settings: HepG2 PPRE cis-element reporter, Attagene transcription factor profiling; actives raise or lower the signal
In short: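 DMSO served as negative control and baseline for bidirectional curve fitting. Signal came from PPRE-regulated reporter mRNA in HepG2 cells, measured 24 h post-dosing by RT-PCR, 6-FAM primer extension and capillary electrophoresis.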

Measured: AC50

Chain of Hypoxia-inducible factor 1-alpha (Homo sapiens) (Q16665 whole entry, looked up): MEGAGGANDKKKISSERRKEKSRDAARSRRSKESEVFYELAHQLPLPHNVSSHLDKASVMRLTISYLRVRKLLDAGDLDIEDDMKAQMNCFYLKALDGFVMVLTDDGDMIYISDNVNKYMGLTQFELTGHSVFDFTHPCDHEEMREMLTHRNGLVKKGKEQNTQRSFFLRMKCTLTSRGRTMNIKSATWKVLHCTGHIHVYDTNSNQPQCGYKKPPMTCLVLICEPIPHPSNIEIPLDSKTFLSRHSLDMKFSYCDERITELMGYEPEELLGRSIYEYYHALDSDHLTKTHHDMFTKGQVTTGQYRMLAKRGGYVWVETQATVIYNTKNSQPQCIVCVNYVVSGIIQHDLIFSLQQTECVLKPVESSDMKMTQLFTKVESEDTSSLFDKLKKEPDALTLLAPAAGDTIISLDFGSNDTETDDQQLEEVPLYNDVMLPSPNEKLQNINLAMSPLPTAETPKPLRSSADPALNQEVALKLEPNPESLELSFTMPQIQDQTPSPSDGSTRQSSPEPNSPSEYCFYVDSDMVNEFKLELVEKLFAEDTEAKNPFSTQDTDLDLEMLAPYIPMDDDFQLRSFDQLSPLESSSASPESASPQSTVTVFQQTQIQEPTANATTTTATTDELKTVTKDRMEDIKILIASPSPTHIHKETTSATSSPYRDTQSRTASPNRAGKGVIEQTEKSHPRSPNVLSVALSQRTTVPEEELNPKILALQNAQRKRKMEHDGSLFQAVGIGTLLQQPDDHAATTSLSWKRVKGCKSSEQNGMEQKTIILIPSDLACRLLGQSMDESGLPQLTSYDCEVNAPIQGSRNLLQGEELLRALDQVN
Chain of Paired box protein Pax-6 (Homo sapiens) (P26367 whole entry, looked up): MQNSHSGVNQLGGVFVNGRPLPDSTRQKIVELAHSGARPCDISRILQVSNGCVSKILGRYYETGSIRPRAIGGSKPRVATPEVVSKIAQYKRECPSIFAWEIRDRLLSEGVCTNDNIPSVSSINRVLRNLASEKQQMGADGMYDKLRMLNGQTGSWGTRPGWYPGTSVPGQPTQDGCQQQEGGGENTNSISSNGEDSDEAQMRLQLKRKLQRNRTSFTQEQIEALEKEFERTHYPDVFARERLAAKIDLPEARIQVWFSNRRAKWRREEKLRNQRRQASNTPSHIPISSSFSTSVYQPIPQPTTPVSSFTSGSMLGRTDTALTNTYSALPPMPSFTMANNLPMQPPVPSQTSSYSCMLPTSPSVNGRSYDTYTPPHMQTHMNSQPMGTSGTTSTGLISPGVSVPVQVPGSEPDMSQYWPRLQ
Chain of Signal transducer and activator of transcription 3 (Homo sapiens) (P40763 whole entry, looked up): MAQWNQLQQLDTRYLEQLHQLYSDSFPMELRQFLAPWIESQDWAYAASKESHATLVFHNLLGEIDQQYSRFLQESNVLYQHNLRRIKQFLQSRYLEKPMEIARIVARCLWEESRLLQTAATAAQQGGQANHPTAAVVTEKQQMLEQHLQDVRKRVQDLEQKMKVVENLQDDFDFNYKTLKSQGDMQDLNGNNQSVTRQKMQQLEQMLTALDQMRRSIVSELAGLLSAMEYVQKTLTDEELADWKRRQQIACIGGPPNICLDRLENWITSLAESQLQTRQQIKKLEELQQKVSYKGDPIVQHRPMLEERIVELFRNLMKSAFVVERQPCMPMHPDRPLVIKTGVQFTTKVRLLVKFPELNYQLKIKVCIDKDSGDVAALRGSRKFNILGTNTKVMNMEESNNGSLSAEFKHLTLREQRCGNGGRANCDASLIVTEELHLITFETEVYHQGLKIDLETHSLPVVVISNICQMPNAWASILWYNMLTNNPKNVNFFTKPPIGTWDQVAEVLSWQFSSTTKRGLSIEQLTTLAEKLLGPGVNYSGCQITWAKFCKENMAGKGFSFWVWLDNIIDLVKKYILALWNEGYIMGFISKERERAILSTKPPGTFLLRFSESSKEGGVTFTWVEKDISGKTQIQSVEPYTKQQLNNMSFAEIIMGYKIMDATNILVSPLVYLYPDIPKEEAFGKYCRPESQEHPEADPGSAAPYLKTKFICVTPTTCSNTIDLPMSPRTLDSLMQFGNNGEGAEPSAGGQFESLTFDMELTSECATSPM
Chain of Transcription factor Sp1 (Homo sapiens) (P08047 whole entry, looked up): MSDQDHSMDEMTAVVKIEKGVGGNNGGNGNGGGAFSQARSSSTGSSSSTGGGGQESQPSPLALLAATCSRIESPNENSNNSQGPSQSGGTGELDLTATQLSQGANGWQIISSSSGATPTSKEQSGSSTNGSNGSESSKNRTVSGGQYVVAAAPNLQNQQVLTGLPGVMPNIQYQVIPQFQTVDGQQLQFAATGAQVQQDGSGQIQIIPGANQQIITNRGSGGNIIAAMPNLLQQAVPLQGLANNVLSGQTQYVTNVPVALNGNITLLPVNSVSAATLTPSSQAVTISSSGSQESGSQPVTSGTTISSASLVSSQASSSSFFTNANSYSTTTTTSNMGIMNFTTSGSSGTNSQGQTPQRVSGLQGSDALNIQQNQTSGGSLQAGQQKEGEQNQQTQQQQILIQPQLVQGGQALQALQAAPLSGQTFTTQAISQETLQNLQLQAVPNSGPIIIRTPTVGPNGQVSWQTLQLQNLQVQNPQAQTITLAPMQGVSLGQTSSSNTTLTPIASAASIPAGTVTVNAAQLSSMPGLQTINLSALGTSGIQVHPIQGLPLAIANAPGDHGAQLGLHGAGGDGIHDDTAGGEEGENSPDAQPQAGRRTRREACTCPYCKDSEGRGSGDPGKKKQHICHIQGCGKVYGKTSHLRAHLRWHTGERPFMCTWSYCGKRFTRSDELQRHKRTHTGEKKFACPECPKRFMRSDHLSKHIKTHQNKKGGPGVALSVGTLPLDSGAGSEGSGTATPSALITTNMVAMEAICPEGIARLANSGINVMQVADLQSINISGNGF
Chain of Heat shock factor protein 1 (Homo sapiens) (Q00613 whole entry, looked up): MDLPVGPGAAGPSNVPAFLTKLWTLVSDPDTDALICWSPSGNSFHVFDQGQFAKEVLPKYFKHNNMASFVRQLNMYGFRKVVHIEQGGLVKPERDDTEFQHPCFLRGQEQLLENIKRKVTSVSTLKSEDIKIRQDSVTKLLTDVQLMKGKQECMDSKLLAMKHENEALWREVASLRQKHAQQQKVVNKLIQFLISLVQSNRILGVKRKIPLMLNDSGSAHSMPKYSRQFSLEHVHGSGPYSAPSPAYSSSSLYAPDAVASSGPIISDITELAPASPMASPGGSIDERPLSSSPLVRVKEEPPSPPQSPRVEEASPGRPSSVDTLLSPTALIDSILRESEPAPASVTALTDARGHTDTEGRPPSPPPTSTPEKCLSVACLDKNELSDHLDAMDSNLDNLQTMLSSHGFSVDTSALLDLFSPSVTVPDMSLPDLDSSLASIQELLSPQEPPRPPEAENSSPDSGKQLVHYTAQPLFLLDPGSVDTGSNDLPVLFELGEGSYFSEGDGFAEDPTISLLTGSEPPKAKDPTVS
Chain of Hepatocyte nuclear factor 6 (Homo sapiens) (Q9UBC0 whole entry, looked up): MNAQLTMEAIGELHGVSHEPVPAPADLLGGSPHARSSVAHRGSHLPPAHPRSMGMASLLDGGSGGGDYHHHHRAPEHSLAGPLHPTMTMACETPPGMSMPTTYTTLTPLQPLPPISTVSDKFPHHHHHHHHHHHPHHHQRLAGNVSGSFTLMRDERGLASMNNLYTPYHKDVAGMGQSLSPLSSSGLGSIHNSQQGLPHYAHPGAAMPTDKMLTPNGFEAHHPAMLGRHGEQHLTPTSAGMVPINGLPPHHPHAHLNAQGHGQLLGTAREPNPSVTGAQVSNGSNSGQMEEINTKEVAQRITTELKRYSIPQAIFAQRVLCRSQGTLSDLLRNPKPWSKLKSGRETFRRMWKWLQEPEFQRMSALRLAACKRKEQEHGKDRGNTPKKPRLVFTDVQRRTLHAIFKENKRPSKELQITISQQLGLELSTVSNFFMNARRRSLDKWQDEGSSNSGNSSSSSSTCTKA

OCC(CO)(CO)CO
inactive: [1] | [2] | [3] | [4] | [5] | [6] | [7] | [8] | [9] | [10] | [11] | [12] | [13] | [14] | [15] | [16] | [17]

CC1(C)C(=O)N(Cl)C(=O)N1Cl
inactive: [1] | [18] | [2] | [3] | [4] | [5] | [7] | [8] | [10] | [11] | [12] | [13] | [14] | [15] | [16] | [17]

NC(=O)NN=Cc1ccc([N+](=O)[O-])o1
inactive: [1] | [18] | [2] | [3] | [4] | [7] | [8] | [9] | [10] | [11] | [19] | [12] | [13] | [14] | [15] | [16] | [17]

Cc1ccc(S(=O)(=O)NC(=O)NN2CCCCCC2)cc1
inactive: [1] | [18] | [2] | [3] | [4] | [7] | [8] | [9] | [10] | [11] | [19] | [12] | [13] | [14] | [15] | [16] | [17]

c1ccc2ncccc2c1
inactive: [1] | [18] | [2] | [3] | [4] | [5] | [7] | [8] | [9] | [10] | [11] | [19] | [12] | [13] | [14] | [15] | [16] | [17]

CCCCOC(=O)c1ccccc1
inactive: [1] | [18] | [2] | [3] | [4] | [5] | [8] | [10] | [11] | [12] | [13] | [14] | [15] | [16] | [17]

CC(C)c1nnc2ccc(-c3ocnc3-c3cc(F)ccc3F)cn12
inactive: [1] | [18] | [2] | [3] | [4] | [5] | [7] | [10] | [12] | [13] | [15] | [16] | [17]
active: [8] 100 µM | [9] 83.4 µM | [11] 26.5 µM | [14] 125 µM
